Data: PubChem BioAssay AID720513 (Broad Institute, 2013)
Hit rate of the full screen: of about 2,100 compounds, about 480 (23%) were called active. About 5% were inconclusive and are not listed.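 Rule for the calls: active = fitted curve reaches 40% activation at or below the top valid concentration, in every replicate test; inconclusive = replicate tests disagree on the call; inactive = the rest, including activity in the opposite direction.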 A selection follows. Measured potencies and affinities stand elsewhere.

test: activators raising PGC1a acetylation in cells, dose response, cell-based, cherry-picked samples, set 6 (AID 720513); conditions: U2OS PGC1a acetylation AlphaLISA, overnight, 0 = neutral, -100 = inhibitor control; series mostly up to 19.5 µM;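 note: cells made to overexpress flag tagged PGC1a plus GCN5 acetyltransferase by viral infection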

outcome, inactive:
COc1ccc(CCNc2ccc(C(CC(N)=O)NC(=O)c3cc(C)cc(C)c3)cc2[N+](=O)[O-])cc1 (stereo not drawn), CN(C[C@H]1N[C@@H](CO)[C@@H]1c1ccc(C2=CCCC2)cc1)C(=O)c1cccc(F)c1, Cc1ccsc1C(=O)Nc1cc(Cl)ccc1-n1cncn1, S=c1nc[nH]c2c1cnn2Cc1ccccc1, CCCC[C@@]1(C2CCCC2)Cc2cc(OCC(=O)O)c(Cl)c(Cl)c2C1=O, COC(=O)c1nn(-c2ccccc2)ccc1=O, CC(=O)N1/C(=C/c2ccc(N(C)C)cc2)C(=O)c2ccccc21, CC1CCCCC1NC(=O)C1CCN(C(=O)NC2CCCCC2)CC1 (stereo not drawn), O=C1Nc2ccccc2N=C(c2ccccc2)C1N(Cc1ccc(F)cc1)C(=O)c1cccnc1 (stereo not drawn), O=C(NCc1ccc2c(c1)OCO2)c1nc(S(=O)(=O)Cc2ccccc2)ncc1Cl, COc1ccc(NC(=O)/C(Cl)=C(/Cl)S(=O)(=O)Cc2ccccc2)cn1, N#CCSc1nnc(COc2ccc3ccccc3c2)o1, O=S(=O)(Nc1cccc(CCc2ccccn2)c1)c1ccc2ccccc2c1, C=C[C@H]1CN2CCC1C[C@H]2[C@H](O)c1ccnc2ccc(OC)cc12 (stereo partly drawn), CN1/C(=C\C(=O)c2oc3ccccc3c2N)C(C)(C)c2ccccc21, COC(C[C@H]1O[C@@H]1[C@H](O)[C@H](C)OCc1ccccc1)OC, COc1ccc2[nH]c(C(=O)O)c(NC(=O)c3ccccc3[N+](=O)[O-])c2c1, Cc1nc(Nc2ccc(S(N)(=O)=O)cc2)sc1C(=O)Nc1ccccc1, C[C@@H]1CN([C@H](C)CO)C(=O)CCCn2cc(nn2)CO[C@@H]1CN(C)C(=O)NC1CCCC1, CC(=O)Nc1nc(C)c(Oc2ccc(Cl)cc2)c(=O)[nH]1, CSc1nc2nccc(/C=C\c3ccccc3)n2n1, COC(=O)C(=Cc1ccc(OCc2ccc([N+](=O)[O-])cc2)c(OC)c1)C(=O)OC, COc1ccc(C(=O)OCC(=O)NCc2ccc3c(c2)OCO3)cc1[N+](=O)[O-], CCCn1c(SC(C)C(=O)NCC2CCCO2)nc2cc(Cl)ccc2c1=O (stereo not drawn), O=C(CSc1nc(O)cc(=O)n1-c1ccccc1)N1CCCCC1, C[C@@H]1CN([C@H](C)CO)S(=O)(=O)c2ccc(C3=CCCCC3)cc2O[C@H]1CN(C)Cc1ccccc1, Oc1ccc(C2CNCCc3c2cc(O)c(O)c3Cl)cc1 (stereo not drawn), COC(=O)C1CCN(Cc2nnc(-c3ccccc3)o2)CC1, Cc1nc2ccccc2c(=O)n1NC(=O)c1ccc(Cl)c([N+](=O)[O-])c1, Cc1ccc2nc(SCC(=O)Nc3ccc(F)cc3)nc(=O)n2c1, CC(C(=O)OCn1nnc2ccccc2c1=O)N1C(=O)c2ccccc2C1=O (stereo not drawn), O=C1C=CC2(C=C1)O[C@H](Cc1ccccc1)[C@@H](Cc1ccccc1)O2, CCOC(=O)C(CC)(CC)C(=O)/C=C/c1ccc(Br)cc1, CCOc1ccccc1CNC(=O)c1cc2oc3ccccc3c2n1C, CSCCC(NC(=O)c1ccc(Cl)cc1)C(=O)OCC(=O)Nc1cc(Cl)ccc1C (stereo not drawn), Cc1cccc(NC(=O)CNC(=O)Cn2ncc(Cl)c(Cl)c2=O)c1C, CCOC(=O)c1cn(-c2ccccc2)nc1-c1cccnc1, COc1ccc2c([N+](=O)[O-])c(N3CCCC3)[nH]c2c1, COCCCNC1CS(=O)(=O)CC1O (stereo not drawn), COc1ccc(N(C)S(=O)(=O)c2cccc(C(=O)Nc3ccc(-n4cnnn4)cc3)c2)cc1, O=C(c1ccc2ccccc2c1)N1CCCC1, COc1ccc(CCNC(=O)COC(=O)c2ccco2)cc1OC, COc1ccc(CCNC(=O)C(=O)NCC2CCCO2)cc1OC (stereo not drawn), CCC(C)NCCOCCOc1ccc(C)cc1OC (stereo not drawn), CCOC(=O)c1c(C)nc2sc3c(=O)n(-c4ccc(OC)cc4)cnc3c2c1-c1ccc(OC)cc1, C[C@H]1CN([C@@H](C)CO)C(=O)c2cc(C#Cc3ccccc3)cnc2O[C@H]1CN(C)C(=O)c1ccccn1, CC1CN(C2CCN(C(=O)c3cccc(Cl)c3)CC2)CC(C)O1 (stereo not drawn), CCOC(=O)C1(CC2CCCCO2)CCN(C(=O)Nc2ccc(SC)cc2)CC1 (stereo not drawn), O=C1c2ccccc2C(=O)N1c1ccc(Cc2ccncc2)cc1, Cc1ccc(NC(=O)CC2=NC(=O)C(CC(=O)Nc3ccccc3F)S2)cc1 (stereo not drawn), Cc1ccc(CCC(=O)Nc2ccc(Cl)cc2)o1, O=C(O)C1CCCN1S(=O)(=O)c1ccc(Br)s1 (stereo not drawn) (tested in a mixture with another compound), COCCNC(=O)CCc1c(C)nc2c(c(C)nn2-c2ccc(C)c(C)c2)c1C, C[C@H](CO)N1C[C@H](C)[C@@H](CN(C)Cc2cccnc2)Oc2cc(C3=CCCC3)ccc2S1(=O)=O, Cc1cc(C)n(C(=O)c2ccc([N+](=O)[O-])cc2N)n1, Cc1ccc(-c2cc(C(=O)N3CCOCC3)c3ccccc3n2)o1, COc1ccc(S(=O)(=O)Nc2ccccc2C)cc1C(=O)N1CCOCC1, O=C(N=Nc1c(O)[nH]c2ccccc12)c1cc(-c2cccs2)[nH]n1, COc1ccccc1NC(=O)/C=C1\SCC(=O)N1C, Oc1c(Cl)cc(CN2CCOCC2)c2cccnc12, COc1ccc2c3c([nH]c2c1)[C@H](CO)N(C(=O)c1ccncc1)CC31CN(C(=O)c2ccncc2)C1, Cc1nc(SCC(=O)NC2CCCC2)[nH]c(=O)c1C, Cc1ccc(Cl)c(Cn2cnc3c(cnn3C(C)(C)C)c2=O)c1F, C[C@H](CO)N1C[C@H](C)[C@@H](CN(C)C(=O)CCN2CCCCC2)Oc2ncc(C#Cc3ccccn3)cc2C1=O, Cn1nnnc1Sc1ncnc2scc(-c3cc4ccccc4o3)c12, Cc1ccc(N2C(=O)N(CC(=O)Nc3ccc(C)cc3[N+](=O)[O-])C(=O)C2C)cc1 (stereo not drawn), O=C(CC(CC(=O)c1ccc(Br)cc1)c1cccnc1)c1ccc(Br)cc1, CC(C)(C)NC(=O)C(=O)NNC(=O)c1cccc([N+](=O)[O-])c1, Cc1ccc(NC(=O)c2ccc(NCC3CCCO3)c([N+](=O)[O-])c2)cc1Cl (stereo not drawn), CCc1ccc(NC(=O)Nc2ccncc2)cc1, CC(C)(C)c1ccc(OCC(=O)NNC(=O)Nc2ccccc2)cc1, N#CC1=C(N)Oc2n[nH]c(-c3ccccc3)c2C1c1ccncc1 (stereo not drawn), CN(CC(=O)NCC1CCCO1)S(=O)(=O)c1cc(Cl)ccc1Cl (stereo not drawn), Cc1noc(C)c1CSc1nnc(-c2cccnc2)n1C1CCCCC1C (stereo not drawn), C/C=C/c1ccc2c(c1)O[C@H](CN(C)C(=O)C1CC1)[C@H](C)CN([C@@H](C)CO)S2(=O)=O, CN(Cc1cnc2nc(N)nc(N)c2n1)c1ccc(C(=O)N[C@@H](CCC(=O)O)C(=O)O)cc1, Cc1ccc(S(=O)(=O)C(C#N)c2nc3ccccc3nc2N2CCCC2)cc1 (stereo not drawn), CCn1nnc(NC(=O)c2ccc(C(C)(C)C)cc2)n1, O=C(NCc1ccc2c(c1)OCO2)c1ccc(NC(=O)C2CCCO2)cc1 (stereo not drawn), CC(C)(C)OC(=O)N1CCCC(C(=O)Nc2cccc(C(=O)NCc3ccccc3)c2)C1 (stereo not drawn), O=C1NC(Nc2nccs2)(C(F)(F)F)C(=O)N1CCc1ccccc1 (stereo not drawn), CC(C)CC(NC(=O)c1ccc(Cl)cc1)C(=O)OCC(=O)c1ccc2c(c1)NC(=O)CO2 (stereo not drawn), C[C@H]1CN([C@@H](C)CO)C(=O)Cc2cc(NS(=O)(=O)c3ccc(F)cc3)ccc2O[C@@H]1CN(C)C(=O)Nc1ccc2c(c1)OCO2, Cc1cc(C(=O)Nc2cccc3c2O[C@H](CN(C)C(=O)Nc2ccc4c(c2)OCO4)[C@@H](C)CN([C@H](C)CO)C3=O)n(C)n1, C[C@H]1CN([C@@H](C)CO)C(=O)CCCn2nncc2CO[C@@H]1CN(C)C(=O)Nc1ccc2c(c1)OCO2, C[C@H]1CN([C@@H](C)CO)C(=O)c2cccc(NC(=O)c3ccncc3)c2O[C@H]1CN(C)C(=O)Nc1ccc2c(c1)OCO2, OCCN(Cc1ccccc1)CC1CCCCC1, O=C(Nc1ccccc1F)N1CCCCN2[C@@H](CO)[C@@H](c3ccc(C#Cc4ccccc4)cc3)[C@@H]2C1, CC(=O)Nc1cccc(-c2ccnc3c2CC(C)(C(=O)Nc2ccc(C(C)C)cc2)O3)c1 (stereo not drawn), COc1ccc(NC(=O)C2(C)Cc3c(-c4cccc(NC(C)=O)c4)ccnc3O2)cn1 (stereo not drawn), C[C@@H]1CCCCO[C@@H](CN(C)CC2CC2)[C@@H](C)CN([C@H](C)CO)C(=O)c2cc(NC(=O)C3CCCCC3)ccc2O1, NC(=O)c1ccc(NC(=O)C#Cc2ccccc2)cc1, CC(=O)Nc1ccc(C(=O)OC2CCOC2=O)cc1 (stereo not drawn), COc1ccccc1OCCn1c(C(C)O)nc2ccccc21 (stereo not drawn), COc1ccccc1C(=O)Nc1ccc2c(c1)C(=O)N(C)C[C@H](OC)[C@H](C)CN(CC1CC1)[C@@H](C)CO2, CCCCOc1ccc(/C=C/C(=O)OCC(=O)c2c(N)n(C)c(=O)n(C)c2=O)cc1OCC, CCCn1c(=O)c2ccccc2n2c(SCc3c(C(=O)OCC)oc4ccccc34)nnc12, COc1ccccc1-c1ccc([C@@H]2[C@H](CO)N(C(C)=O)C23CN(C(C)=O)C3)cc1
